The list is not random: actives were taken first. Their share in the collection is about 1.6%.
KCNQ2 inh – blocks the rat KCNQ2 potassium channel | O88943 | CHO-K1 KCNQ2, FluxOR thallium flux, 20 min; hits give low values | B-score at 10 µM | 1.1% of 310,000 active;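 active means fluorescence ratio B-score at most minus 3 library SDs, with starting brightness B-score within 2 library SDs, cut at about -5.5 in these data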
KCNQ2 pot – KCNQ2 (rat) channel potentiation | CHO-K1 KCNQ2, FluxOR thallium flux fluorescence; hits give high values | B-score at 10 µM | O88943 | AID 2239 | 0.54% of 310,000 active;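 active means fluorescence ratio B-score at least 3 SD of library B-scores, with initial fluorescence B-score within 3 of them, cut at about 5.3 in these data; same plate scores as AID 2156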;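 further: B-score of peak minus minimum over baseline fluorescence ratio after K+ and Tl+ stimulus; positive B-score means potentiation of KCNQ2 with more thallium influx and brighter signal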
Kir21 conf inh – confirmation of mouse Kir2.1 potassium channel inhibitors | shares compounds with KCNQ2 pot | Kir2.1-expressing cells, FluxOR thallium flux fluorescence; hits give low values | Tl flux remaining, % of negative control (hits give low values), % at 10 µM | 41% of 2,300 active | AID 2032;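 active means Primary-screen hit whose thallium flux fell at least 3 control SD below untreated wells in both duplicates, with normal baseline fluorescence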
HEK293 Tl flux – alters thallium flux in parental HEK293 cells, Kir2.1 counter-screen; shares compounds with KCNQ2 pot; AID 2105; FluxOR thallium flux fluorescence; 0% = unstimulated blank wells; FluxOR signal as % of negative control (100 = no effect), % at 10 µM; 19% of 2,300 active;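 active means dye signal at least 3 control SD above or below untreated wells in both duplicates, raw fluorescence within 3, either direction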;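 further: percent is based on the flux ratio of peak minus minimum fluorescence over baseline F0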
CHO-K1 Tl ctr – parental CHO-K1 activity in KCNQ2 potentiator counter-screen; shares compounds with KCNQ2 pot; parental CHO-K1 cells, FluxOR thallium flux fluorescence; zero = vehicle mean+3SD, 100% = vehicle-minus-blank window; activity increase over 3SD of controls, % at 10 µM; 43% of 1,200 active; AID 2282;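 active means signal rise of at least 3 SD above the untreated control mean, in both duplicate wells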;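 further: counter screen of KCNQ2 potentiator hits so any rise reflects channel-independent effects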
KCNQ1 pot spec – selectivity of KCNQ2 potentiators: effect on human KCNQ1; shares compounds with KCNQ2 pot; CHO KCNQ1 stable, FluxOR thallium flux fluorescence; beyond 3SD, as % of vehicle-control signal; 28% of 1,200 active; AID 2283; activation over 3SD threshold, % at 10 µM;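 active means fluorescence ratio rise of at least 3 SD of vehicle wells above their mean, in both replicate wells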
Target sequence (P51787 whole entry, looked up): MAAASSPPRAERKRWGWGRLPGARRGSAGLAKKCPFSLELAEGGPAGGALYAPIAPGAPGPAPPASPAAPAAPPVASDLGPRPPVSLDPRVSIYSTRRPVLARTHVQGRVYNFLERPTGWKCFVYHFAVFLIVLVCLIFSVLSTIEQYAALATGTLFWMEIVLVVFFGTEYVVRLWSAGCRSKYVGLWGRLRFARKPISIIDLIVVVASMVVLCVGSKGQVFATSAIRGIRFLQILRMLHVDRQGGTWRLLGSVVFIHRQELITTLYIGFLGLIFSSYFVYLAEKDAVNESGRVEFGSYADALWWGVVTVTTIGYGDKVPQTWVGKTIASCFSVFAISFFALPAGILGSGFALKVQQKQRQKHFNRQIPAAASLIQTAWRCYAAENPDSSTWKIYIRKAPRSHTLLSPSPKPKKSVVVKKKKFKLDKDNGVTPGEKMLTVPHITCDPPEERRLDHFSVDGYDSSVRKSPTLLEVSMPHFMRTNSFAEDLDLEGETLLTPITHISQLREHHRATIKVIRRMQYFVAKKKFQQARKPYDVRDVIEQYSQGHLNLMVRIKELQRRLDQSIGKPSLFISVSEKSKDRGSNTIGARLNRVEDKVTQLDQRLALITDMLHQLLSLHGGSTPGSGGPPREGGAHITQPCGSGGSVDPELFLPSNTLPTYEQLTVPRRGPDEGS
KCNQ2 pot confirm – rat KCNQ2 channel potentiator confirmation | shares compounds with KCNQ2 pot | CHO-KCNQ2 cells, FluxOR thallium flux fluorescence | potentiation, less the hit threshold, % at 10 µM | 68% of 1,200 active;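 active means fluorescence ratio rising 3 SD or more over the vehicle control mean in both replicates, plus primary screen hit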;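 further: peak minus minimum thallium fluorescence divided by baseline after K/Tl stimulus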
Kir2-1 sel – mouse Kir2.1 off-target activity of KCNQ2 potentiators | shares compounds with KCNQ2 pot | HEK293 Kir2.1, FluxOR thallium flux fluorescence | activity over 3SD threshold, % at 10 µM | 2% of 1,200 active;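 active means fluorescence ratio rise of at least 3 SD above the vehicle-control mean, seen in both replicates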
KCNQ2 W236L MoA – rat KCNQ2 W236L mutant potentiation by KCNQ2 potentiators. CHO KCNQ2-W236L, automated patch clamp current. 10% of 940 active. AID 2558. current increase over 3SD of negative controls (%), hits give high values, % at 25 µM. shares compounds with KCNQ2 pot;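 active means current increase at least 3 SD of the untreated controls above them in both duplicate recordings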
Each line names hits and unclear results; the compound was inactive in the other large screens (follow-up assays come after a bar, where shown).

COC(=O)c1cccc(Nc2ncnc3ccc(C)cc23)c1	none (no result: KCNQ2 pot)
O=C(C1=C[C@@H](c2ccc(C(F)(F)F)cc2)C[C@@H](OCc2ccc(CO)cc2)O1)N1CCN(Cc2ccc3c(c2)OCO3)CC1	none (no result: KCNQ2 pot)
Nc1ccc(S(=O)(=O)c2ccccc2)nc1	none (no result: KCNQ2 pot)
CCn1c(-c2cc(-c3cc(OC)ccc3OC)nc3ccccc23)n[nH]c1=S	none (no result: KCNQ2 pot)
CC1Cc2ccccc2N1C(=O)CCN1C(=O)C2C3C=CC(C3)C2C1=O (centres undefined)	none
Cc1sc2ncnc(N/N=C/c3ccccc3O)c2c1C	none (no result: KCNQ2 pot)
Cc1ccc(-c2cc(C(=O)N3CCCC(C(F)(F)F)C3)c3ccccc3n2)o1 (centres undefined)	none (no result: KCNQ2 pot)
CNC[C@@H](Cc1ccccc1)NC[C@@H](CC1CCCCC1)NCCCc1ccccc1	KCNQ2 inh -6.16 | Kir21 conf inh inactive | HEK293 Tl flux inactive
O=c1c(O)c(-c2cccs2)oc2ccc(Cl)cc12	none | Kir21 conf inh inactive | HEK293 Tl flux inactive | CHO-K1 Tl ctr inactive | KCNQ1 pot spec inactive | KCNQ2 pot confirm 70 | Kir2-1 sel inactive | KCNQ2 W236L MoA 24%
Cc1nc(SCC(=O)N2CCOCC2)c2c(=O)n(C)c(=O)n(C)c2n1	none
COc1ccc(CCNc2nc3ccccc3n3cnnc23)cc1OC	none
CC(NC(=O)c1cccc(OC2CCN(C3CCN(C)CC3)CC2)c1)c1ccccc1 (centres undefined)	none
Cc1cccc(C(=O)N2N=C(c3ccc(NS(C)(=O)=O)cc3)CC2c2cccs2)c1 (centres undefined)	none
Cc1ccc2c(c1)c1c(n2CC(O)CNC(CO)(CO)CO)CCCC1 (centres undefined)	none
CCOc1ccccc1NC(=O)NC1(C(=O)N2CCN3CCCC3C2)CCCCC1 (centres undefined)	KCNQ2 pot 21 | Kir21 conf inh inactive | HEK293 Tl flux inactive | CHO-K1 Tl ctr inactive | KCNQ1 pot spec inactive | KCNQ2 pot confirm inactive | Kir2-1 sel inactive
Cc1ccc(C2C(C#N)=C(N)OC3=C2C(=O)CCC3)s1 (centres undefined)	KCNQ2 pot 6.5 | Kir21 conf inh inactive | HEK293 Tl flux inactive | CHO-K1 Tl ctr inactive | KCNQ1 pot spec 3.7 | KCNQ2 pot confirm 1.5 | Kir2-1 sel inactive | KCNQ2 W236L MoA inactive
COc1ccc(CNc2nc(NCc3ccc(OC)cc3)n(C(C)=O)n2)cc1	none (no result: KCNQ2 pot)
COc1ccc2no[n+]([O-])c2c1	none (no result: KCNQ2 pot)
COc1ccc(CC2(CO)COc3ccccc3C2=O)cc1 (centres undefined)	none
Cc1c(C(=O)OCC(=O)Nc2ccc(C(N)=O)cc2)cccc1[N+](=O)[O-]	none
CC1=C(C(=O)NCc2ccco2)C2(CCC(C)CC2)OC1=O (centres undefined)	none
CCOc1ccc(NC(=S)NC(=O)c2ccco2)cc1	KCNQ2 pot 7.76 | Kir21 conf inh inactive | HEK293 Tl flux 163.0% | CHO-K1 Tl ctr inactive | KCNQ1 pot spec 38.4 | KCNQ2 pot confirm 22.8 | Kir2-1 sel inactive | KCNQ2 W236L MoA inactive
Cc1cccc(OCCCOc2cccc3cccnc23)c1C	none (no result: KCNQ2 pot)
CNC[C@@H](CC1CCCCC1)NC[C@H](CC(C)C)NCCc1cccc(C(F)(F)F)c1	none (no result: KCNQ2 pot) | Kir21 conf inh 27.5% | HEK293 Tl flux inactive
CSc1ccccc1C(=O)N(C)Cc1ccccc1	none (no result: KCNQ2 pot)
CC(C(=O)NCCCc1ccccc1)n1cccc1C(=O)c1ccccc1 (centres undefined)	none (no result: KCNQ2 pot) | Kir21 conf inh 64% | HEK293 Tl flux inactive
NC(=O)CSc1nnc(SCc2ccc(F)cc2)s1	none (no result: KCNQ2 pot)
CC(=O)c1ccc(N(CC(=O)NC2CCCCC2)C(=O)CNC(=O)c2ccco2)cc1	none

Screening data from PubChem BioAssay.
